# Measured values from publication PMC7862700, “An all-to-all approach to the identification of sequence-specific readers for epigenetic DNA modifications on cytosine”.
# Key:
# Assay in all cases: DAPPL (digital affinity profiling via proximity ligation, sequencing); 10 mM Tris-HCl pH 7.5, 50 mM NaCl, 1 mM DTT, 4% glycerol, room temperature, 30 min; GST-TFs on glutathione beads, 16-mer random dsDNA library, 0.1% formaldehyde crosslink after washing; high values mean tight binding
# [1] = target: T1, FLI1 (Homo sapiens, UniProt Q01543 1-452); settings: protein: recombinant; tags: N-terminal GST; dsDNA, one strand shown
# T1 sequence: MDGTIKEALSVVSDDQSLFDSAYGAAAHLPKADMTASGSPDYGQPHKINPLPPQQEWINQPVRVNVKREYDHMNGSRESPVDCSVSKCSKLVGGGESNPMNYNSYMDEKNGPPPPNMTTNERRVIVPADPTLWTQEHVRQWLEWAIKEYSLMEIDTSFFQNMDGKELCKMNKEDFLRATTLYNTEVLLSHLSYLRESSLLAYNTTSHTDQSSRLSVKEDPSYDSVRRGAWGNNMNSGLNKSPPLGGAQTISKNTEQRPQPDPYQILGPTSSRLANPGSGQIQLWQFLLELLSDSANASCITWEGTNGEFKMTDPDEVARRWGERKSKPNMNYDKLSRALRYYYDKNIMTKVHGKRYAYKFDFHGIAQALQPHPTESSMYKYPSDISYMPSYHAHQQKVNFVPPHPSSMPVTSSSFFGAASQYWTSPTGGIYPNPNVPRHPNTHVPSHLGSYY
# Summary of the method: (§1)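 Beads coated with glutathione captured GST-fused human transcription factors that had been expressed in yeast, and the factors were then given DNA barcodes and pooled with a tag-only sample. The pools were incubated with 200 nmole of a random double-stranded 16-mer DNA library in Tris/NaCl/DTT/glycerol buffer for 30 min at room temperature, washed, crosslinked with 0.1% formaldehyde and proximity-ligated with BsaI/T4 ligase at 37 °C for 1 h. PCR amplification and Illumina NextSeq500 sequencing came last. Binding signal is each hexamer's read frequency for a factor divided by its frequency for the tag-only sample.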
# [2] = target: T2, ELK1 (Homo sapiens, UniProt P19419 1-428); settings: protein: recombinant; tags: N-terminal GST; dsDNA, one strand shown
# T2 sequence: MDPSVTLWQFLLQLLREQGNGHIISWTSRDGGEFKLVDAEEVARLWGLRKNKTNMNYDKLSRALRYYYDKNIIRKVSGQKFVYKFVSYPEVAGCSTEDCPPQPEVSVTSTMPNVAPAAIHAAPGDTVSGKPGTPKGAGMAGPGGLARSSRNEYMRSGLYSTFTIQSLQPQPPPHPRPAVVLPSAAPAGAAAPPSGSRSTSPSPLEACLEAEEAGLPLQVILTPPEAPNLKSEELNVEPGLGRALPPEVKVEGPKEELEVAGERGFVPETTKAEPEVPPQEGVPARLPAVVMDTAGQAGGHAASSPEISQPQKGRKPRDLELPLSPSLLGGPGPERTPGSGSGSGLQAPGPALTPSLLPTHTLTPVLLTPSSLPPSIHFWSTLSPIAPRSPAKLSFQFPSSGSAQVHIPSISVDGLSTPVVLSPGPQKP
# Summary of the method: as §1
# [3] = target: T3, GABPA (Homo sapiens, UniProt Q06546 1-454); settings: protein: recombinant; tags: N-terminal GST; dsDNA, one strand shown
# T3 sequence: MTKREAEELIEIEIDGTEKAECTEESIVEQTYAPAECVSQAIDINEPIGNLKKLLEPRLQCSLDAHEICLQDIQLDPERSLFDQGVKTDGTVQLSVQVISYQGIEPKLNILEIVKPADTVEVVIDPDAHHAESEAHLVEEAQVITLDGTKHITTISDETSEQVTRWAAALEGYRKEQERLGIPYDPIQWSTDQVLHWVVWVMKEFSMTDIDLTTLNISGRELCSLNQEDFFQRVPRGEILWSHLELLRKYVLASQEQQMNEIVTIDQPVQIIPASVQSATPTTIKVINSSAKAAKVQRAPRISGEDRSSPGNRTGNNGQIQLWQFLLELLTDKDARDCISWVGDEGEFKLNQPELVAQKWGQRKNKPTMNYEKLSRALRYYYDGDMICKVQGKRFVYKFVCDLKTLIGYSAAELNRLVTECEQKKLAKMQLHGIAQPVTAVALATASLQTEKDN
# Summary of the method: as §1
# [4] = target: T4, ERG (Homo sapiens, UniProt P11308 1-479); settings: protein: recombinant; tags: N-terminal GST; dsDNA, one strand shown
# T4 sequence: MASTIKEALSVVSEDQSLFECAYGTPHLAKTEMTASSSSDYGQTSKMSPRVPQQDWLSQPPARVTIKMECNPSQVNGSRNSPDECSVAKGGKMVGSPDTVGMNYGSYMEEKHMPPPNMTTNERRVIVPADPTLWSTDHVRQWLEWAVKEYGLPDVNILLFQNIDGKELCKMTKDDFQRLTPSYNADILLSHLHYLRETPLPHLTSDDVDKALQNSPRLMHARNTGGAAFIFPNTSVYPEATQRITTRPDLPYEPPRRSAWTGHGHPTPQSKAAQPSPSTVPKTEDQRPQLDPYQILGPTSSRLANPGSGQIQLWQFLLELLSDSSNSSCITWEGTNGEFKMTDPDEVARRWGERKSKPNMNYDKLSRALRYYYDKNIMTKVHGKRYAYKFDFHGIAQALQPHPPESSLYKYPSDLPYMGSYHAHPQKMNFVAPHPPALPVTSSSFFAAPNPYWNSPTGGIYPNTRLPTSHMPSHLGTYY
# Summary of the method: as §1
# [5] = target: ELF1 (Homo sapiens, UniProt P32519 1-619); settings: protein: recombinant; tags: N-terminal GST; dsDNA, one strand shown
# Sequence of ELF1 (P32519 whole entry): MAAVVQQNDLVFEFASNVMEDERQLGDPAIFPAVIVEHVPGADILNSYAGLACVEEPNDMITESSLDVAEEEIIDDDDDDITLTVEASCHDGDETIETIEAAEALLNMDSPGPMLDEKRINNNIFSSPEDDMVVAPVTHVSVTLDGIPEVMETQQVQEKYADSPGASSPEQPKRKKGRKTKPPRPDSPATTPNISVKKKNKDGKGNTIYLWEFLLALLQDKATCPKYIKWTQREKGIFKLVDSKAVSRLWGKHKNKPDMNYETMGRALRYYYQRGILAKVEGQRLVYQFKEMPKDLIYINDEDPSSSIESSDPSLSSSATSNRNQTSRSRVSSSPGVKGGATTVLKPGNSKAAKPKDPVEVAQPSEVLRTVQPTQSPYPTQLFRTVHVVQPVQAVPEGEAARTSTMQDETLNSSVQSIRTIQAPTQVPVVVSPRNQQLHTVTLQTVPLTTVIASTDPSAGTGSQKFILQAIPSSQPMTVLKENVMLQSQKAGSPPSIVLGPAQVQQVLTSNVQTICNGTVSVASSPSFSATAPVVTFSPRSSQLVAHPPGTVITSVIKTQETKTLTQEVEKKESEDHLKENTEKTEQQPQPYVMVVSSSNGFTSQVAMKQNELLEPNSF
# Summary of the method: as §1
# [6] = target: T5, EHF (Homo sapiens, UniProt Q9NZC4 1-300); settings: protein: recombinant; tags: N-terminal GST; dsDNA, one strand shown
# T5 sequence: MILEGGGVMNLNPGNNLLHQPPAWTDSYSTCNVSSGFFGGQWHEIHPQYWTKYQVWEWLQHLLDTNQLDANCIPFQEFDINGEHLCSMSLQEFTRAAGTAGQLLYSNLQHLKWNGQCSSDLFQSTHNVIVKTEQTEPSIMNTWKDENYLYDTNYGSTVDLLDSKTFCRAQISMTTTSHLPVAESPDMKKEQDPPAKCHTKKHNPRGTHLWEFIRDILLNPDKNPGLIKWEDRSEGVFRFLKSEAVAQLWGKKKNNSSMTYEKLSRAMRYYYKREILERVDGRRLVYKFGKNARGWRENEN
# Summary of the method: as §1
# [7] = target: SPI1 (Homo sapiens, UniProt P17947 1-270); settings: protein: recombinant; tags: N-terminal GST; dsDNA, one strand shown
# Summary of the method: as §1
# [8] = target: SPIB (Homo sapiens, UniProt Q01892 1-262); settings: protein: recombinant; tags: N-terminal GST; dsDNA, one strand shown
# Sequence of SPIB (Q01892 whole entry): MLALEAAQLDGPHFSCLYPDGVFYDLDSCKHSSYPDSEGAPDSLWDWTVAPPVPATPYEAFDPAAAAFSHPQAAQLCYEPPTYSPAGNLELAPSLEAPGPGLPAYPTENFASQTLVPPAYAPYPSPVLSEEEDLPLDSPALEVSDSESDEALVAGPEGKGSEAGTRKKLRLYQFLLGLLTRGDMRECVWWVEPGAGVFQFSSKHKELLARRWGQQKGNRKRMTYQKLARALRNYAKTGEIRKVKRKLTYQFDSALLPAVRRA
# Summary of the method: as §1
# [9] = target: T6, ELK3 (Homo sapiens, UniProt P41970 1-407); settings: protein: recombinant; tags: N-terminal GST; dsDNA, one strand shown
# T6 sequence: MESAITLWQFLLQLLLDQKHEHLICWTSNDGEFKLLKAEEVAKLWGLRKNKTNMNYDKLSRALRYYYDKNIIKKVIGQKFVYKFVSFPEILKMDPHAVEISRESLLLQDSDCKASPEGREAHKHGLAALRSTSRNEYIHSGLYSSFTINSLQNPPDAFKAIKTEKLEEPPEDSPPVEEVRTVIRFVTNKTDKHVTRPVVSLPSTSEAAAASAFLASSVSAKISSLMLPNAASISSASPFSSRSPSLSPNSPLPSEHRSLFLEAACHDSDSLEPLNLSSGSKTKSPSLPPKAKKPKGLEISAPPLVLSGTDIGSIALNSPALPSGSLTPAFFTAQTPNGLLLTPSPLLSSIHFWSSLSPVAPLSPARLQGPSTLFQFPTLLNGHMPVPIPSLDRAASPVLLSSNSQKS
# Summary of the method: as §1
# [10] = target: T7, FEV (Homo sapiens, UniProt Q99581 1-238); settings: protein: recombinant; tags: N-terminal GST; dsDNA, one strand shown
# T7 sequence: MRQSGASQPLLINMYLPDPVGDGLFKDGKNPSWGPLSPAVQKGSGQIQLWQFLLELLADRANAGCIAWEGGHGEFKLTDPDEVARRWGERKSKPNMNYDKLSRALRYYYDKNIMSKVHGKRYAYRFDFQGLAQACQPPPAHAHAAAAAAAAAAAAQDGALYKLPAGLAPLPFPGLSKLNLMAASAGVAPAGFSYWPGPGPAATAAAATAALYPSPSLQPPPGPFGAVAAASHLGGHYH
# Summary of the method: as §1
# [11] = target: ETV5 (Homo sapiens, UniProt P41161 1-510); settings: protein: recombinant; tags: N-terminal GST; dsDNA, one strand shown
# Sequence of ETV5 (P41161 whole entry): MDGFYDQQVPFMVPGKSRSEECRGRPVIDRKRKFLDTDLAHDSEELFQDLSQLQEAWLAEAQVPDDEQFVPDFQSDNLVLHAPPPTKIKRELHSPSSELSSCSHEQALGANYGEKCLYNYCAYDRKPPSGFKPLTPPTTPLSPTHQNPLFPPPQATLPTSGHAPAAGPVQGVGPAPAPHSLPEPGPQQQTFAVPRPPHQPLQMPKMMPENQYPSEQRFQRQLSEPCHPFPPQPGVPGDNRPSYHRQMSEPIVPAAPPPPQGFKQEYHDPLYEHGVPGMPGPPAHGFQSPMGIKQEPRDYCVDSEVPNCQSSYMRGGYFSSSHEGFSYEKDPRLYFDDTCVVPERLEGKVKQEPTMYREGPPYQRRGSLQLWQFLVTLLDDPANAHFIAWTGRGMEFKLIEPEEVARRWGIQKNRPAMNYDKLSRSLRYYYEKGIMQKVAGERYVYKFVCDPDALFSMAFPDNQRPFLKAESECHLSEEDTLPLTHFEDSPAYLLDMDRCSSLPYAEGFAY
# Summary of the method: as §1
# [12] = target: HSF1 (Homo sapiens, UniProt Q00613 1-529); settings: protein: recombinant; tags: N-terminal GST; chain copies: 3; dsDNA, one strand shown
# Sequence of HSF1 (Q00613 whole entry): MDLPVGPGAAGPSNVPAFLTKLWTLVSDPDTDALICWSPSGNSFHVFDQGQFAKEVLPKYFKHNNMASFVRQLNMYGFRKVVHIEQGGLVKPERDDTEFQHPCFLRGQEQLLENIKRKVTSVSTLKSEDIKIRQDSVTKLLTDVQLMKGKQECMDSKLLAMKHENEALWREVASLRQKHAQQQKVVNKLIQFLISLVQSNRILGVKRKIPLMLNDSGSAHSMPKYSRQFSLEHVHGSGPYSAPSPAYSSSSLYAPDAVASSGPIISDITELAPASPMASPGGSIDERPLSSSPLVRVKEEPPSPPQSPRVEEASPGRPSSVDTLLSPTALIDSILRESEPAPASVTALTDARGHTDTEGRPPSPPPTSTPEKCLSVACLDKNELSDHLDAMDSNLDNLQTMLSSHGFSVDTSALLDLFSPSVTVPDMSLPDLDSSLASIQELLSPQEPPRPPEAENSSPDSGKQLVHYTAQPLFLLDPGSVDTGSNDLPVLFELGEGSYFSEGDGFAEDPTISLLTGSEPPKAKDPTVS
# Summary of the method: as §1
# [13] = target: T8, SPIC (Homo sapiens, UniProt Q8N5J4 1-248); settings: protein: recombinant; tags: N-terminal GST; dsDNA, one strand shown
# T8 sequence: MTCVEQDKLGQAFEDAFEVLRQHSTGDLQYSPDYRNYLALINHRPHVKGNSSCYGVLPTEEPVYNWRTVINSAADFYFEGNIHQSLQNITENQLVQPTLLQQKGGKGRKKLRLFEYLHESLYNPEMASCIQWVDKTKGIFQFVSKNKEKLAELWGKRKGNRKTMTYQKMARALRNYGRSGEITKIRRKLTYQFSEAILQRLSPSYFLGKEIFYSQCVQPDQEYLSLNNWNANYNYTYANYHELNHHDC
# Summary of the method: as §1
# [14] = target: ELF4 (Homo sapiens, UniProt Q99607 1-663); settings: protein: recombinant; tags: N-terminal GST; dsDNA, one strand shown
# Sequence of ELF4 (Q99607 whole entry): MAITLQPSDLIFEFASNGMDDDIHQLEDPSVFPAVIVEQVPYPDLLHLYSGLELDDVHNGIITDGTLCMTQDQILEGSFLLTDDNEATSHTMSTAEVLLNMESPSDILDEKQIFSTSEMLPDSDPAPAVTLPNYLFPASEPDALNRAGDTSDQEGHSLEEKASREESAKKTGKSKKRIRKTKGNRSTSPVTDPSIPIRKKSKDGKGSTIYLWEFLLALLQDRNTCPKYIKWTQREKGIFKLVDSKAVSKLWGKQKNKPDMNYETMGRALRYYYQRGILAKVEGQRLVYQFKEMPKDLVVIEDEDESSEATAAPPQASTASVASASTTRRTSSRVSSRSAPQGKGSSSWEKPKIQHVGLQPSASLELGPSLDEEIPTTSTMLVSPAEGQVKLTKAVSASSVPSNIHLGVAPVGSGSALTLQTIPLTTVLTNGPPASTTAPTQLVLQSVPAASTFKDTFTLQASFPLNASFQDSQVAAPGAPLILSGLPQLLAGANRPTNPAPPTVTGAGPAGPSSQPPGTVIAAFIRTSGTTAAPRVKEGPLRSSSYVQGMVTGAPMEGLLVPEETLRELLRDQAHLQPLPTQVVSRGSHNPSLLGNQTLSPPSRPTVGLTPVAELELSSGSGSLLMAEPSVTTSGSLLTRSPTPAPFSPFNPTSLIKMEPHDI
# Summary of the method: as §1
# [15] = target: T9, ELK4 (Homo sapiens, UniProt P28324-2 1-405); settings: protein: recombinant; tags: N-terminal GST; dsDNA, one strand shown
# T9 sequence: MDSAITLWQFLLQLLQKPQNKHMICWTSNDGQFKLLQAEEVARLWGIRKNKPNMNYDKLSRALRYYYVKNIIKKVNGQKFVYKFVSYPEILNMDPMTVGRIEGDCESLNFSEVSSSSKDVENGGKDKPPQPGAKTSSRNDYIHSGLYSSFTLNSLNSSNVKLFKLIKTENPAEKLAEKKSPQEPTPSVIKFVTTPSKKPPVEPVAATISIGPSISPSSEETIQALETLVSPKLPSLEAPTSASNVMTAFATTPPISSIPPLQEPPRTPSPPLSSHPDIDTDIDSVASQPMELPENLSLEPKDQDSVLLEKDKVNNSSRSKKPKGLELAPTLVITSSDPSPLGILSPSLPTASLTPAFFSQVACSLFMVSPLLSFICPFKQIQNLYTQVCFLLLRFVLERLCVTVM
# Summary of the method: as §1
# [16] = target: T10, ETV2 (Homo sapiens, UniProt O00321 1-342); settings: protein: recombinant; tags: N-terminal GST; dsDNA, one strand shown
# T10 sequence: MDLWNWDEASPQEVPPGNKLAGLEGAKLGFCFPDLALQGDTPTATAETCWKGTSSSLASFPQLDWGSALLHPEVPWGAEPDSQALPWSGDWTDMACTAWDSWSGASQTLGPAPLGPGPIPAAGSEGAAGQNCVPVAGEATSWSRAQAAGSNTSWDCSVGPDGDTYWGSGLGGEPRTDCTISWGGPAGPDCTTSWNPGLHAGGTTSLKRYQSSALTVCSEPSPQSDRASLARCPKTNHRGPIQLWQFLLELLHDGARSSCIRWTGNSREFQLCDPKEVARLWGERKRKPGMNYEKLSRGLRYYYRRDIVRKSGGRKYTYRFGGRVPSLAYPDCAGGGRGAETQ
# Summary of the method: as §1
# [17] = target: T11, ELF3 (Homo sapiens, UniProt P78545 1-371); settings: protein: recombinant; tags: N-terminal GST; dsDNA, one strand shown
# T11 sequence: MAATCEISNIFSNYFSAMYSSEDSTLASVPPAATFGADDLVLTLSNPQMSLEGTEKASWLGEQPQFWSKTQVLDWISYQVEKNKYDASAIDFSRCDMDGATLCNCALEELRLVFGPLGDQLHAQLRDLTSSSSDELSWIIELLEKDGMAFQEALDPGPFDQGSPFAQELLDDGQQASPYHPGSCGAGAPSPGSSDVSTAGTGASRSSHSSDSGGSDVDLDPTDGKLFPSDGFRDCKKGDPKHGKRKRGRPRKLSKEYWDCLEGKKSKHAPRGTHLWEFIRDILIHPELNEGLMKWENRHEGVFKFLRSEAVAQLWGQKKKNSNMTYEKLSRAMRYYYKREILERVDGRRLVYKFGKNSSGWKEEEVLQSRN
# Summary of the method: as §1
# [18] = target: CRX (Homo sapiens, UniProt O43186 1-299); settings: protein: recombinant; tags: N-terminal GST; dsDNA, one strand shown
# Sequence of CRX (O43186 whole entry): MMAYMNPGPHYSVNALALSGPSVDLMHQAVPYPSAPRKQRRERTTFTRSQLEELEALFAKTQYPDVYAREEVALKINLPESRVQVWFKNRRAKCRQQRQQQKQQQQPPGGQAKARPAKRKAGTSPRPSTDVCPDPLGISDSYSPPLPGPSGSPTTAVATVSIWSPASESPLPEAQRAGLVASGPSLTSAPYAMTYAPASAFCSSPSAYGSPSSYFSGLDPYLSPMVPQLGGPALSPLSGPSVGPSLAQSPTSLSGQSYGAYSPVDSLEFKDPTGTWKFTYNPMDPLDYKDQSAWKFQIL
# Summary of the method: as §1
# [19] = target: ETV1 (Homo sapiens, UniProt P50549 1-477); settings: protein: recombinant; tags: N-terminal GST; dsDNA, one strand shown
# Sequence of ETV1 (P50549 whole entry): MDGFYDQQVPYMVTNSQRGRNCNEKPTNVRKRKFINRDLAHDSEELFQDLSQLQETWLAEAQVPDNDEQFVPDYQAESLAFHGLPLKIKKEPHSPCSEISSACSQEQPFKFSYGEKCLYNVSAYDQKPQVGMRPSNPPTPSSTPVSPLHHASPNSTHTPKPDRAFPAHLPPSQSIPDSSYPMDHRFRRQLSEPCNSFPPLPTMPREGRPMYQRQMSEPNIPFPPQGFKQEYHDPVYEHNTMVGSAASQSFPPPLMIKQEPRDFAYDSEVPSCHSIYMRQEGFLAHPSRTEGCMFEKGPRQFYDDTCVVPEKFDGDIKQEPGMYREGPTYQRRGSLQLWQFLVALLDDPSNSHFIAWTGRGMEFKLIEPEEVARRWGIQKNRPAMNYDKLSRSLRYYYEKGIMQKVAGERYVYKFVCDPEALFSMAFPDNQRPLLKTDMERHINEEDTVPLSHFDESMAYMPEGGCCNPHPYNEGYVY
# Summary of the method: as §1
sequence,measurement,setting,value
TTTGAC,binding signal,[1],"1.57 fold enrichment (6-mer frequency, TF over GST control)"
same,binding signal,[2],"1.59 fold enrichment (6-mer frequency, TF over GST control)"
same,binding signal,[3],"1.55 fold enrichment (6-mer frequency, TF over GST control)"
same,binding signal,[4],"1.45 fold enrichment (6-mer frequency, TF over GST control)"
same,binding signal,[5],"1.4 fold enrichment (6-mer frequency, TF over GST control)"
same,binding signal,[6],"1.35 fold enrichment (6-mer frequency, TF over GST control)"
same,binding signal,[7],"1.34 fold enrichment (6-mer frequency, TF over GST control)"
same,binding signal,[8],"1.35 fold enrichment (6-mer frequency, TF over GST control)"
same,binding signal,[9],"1.34 fold enrichment (6-mer frequency, TF over GST control)"
same,binding signal,[10],"1.37 fold enrichment (6-mer frequency, TF over GST control)"
same,binding signal,[11],"1.5 fold enrichment (6-mer frequency, TF over GST control)"
same,binding signal,[12],"1.35 fold enrichment (6-mer frequency, TF over GST control)"
same,binding signal,[13],"1.3 fold enrichment (6-mer frequency, TF over GST control)"
same,binding signal,[14],"1.47 fold enrichment (6-mer frequency, TF over GST control)"
same,binding signal,[15],"1.41 fold enrichment (6-mer frequency, TF over GST control)"
same,binding signal,[16],"1.5 fold enrichment (6-mer frequency, TF over GST control)"
same,binding signal,[17],"1.39 fold enrichment (6-mer frequency, TF over GST control)"
same,binding signal,[18],"1.37 fold enrichment (6-mer frequency, TF over GST control)"
same,binding signal,[19],"1.42 fold enrichment (6-mer frequency, TF over GST control)"
